SARS PLP yeast – blocks SARS-CoV papain-like protease in a yeast assay; S. cerevisiae expressing SARS-CoV PLpro, growth rescue; Potency, µM (series often up to 32.9 µM), hits mostly activators; 330,000 compounds, 0.19% hits; calls by dose curve; note: nearly all actives have a fitted effect of over 55% in size
Pf growth 48h – inhibits P. falciparum growth in the first generation, 48 h. P. falciparum luciferase growth in erythrocytes, 48 h. Potency, µM (highest dose often 28.7 µM), most hits filed as inhibitors. 310,000 compounds, 5.9% hits. AID 504832
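Parasite viability was followed by luminescence of a genomically integrated firefly luciferase. Cultures held 0.1% parasitemia at 2% hematocrit (final), incubated under 5% CO2 at 37 C.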
Pf growth 96h – P. falciparum growth inhibition at 96 hour, primary screen for plastid delayed-death inhibitors; P. falciparum luciferase reporter growth, 96 h; Potency, µM (doses to about 28.7 µM), most hits filed as inhibitors; 320,000 compounds, 6.9% hits; AID 504834
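96 h incubation, 37 C, 5% CO2, of luciferase-reporter P. falciparum-infected RBCs (2% hematocrit, 0.05% parasitemia final) with test compounds; endpoint luminescence.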
AMA1 RON2 block – disrupts binding of P. falciparum AMA1 to RON2; AlphaScreen AMA1-biotinylated RON2 peptide binding; Potency, µM (series often up to 58.2 µM), most hits filed as inhibitors; 360,000 compounds, 0.2% hits; AID 720542; note: nearly all actives have a fitted effect of over 45% in size
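AMA1 (3D7) with his tag at 25 nM final met compounds first, then biotinylated RON2 peptide at 25 nM; detection used donor plus acceptor beads, 10 µg/mL apiece, read by AlphaScreen after 30 min at room temperature.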
Hits are given with their value; 0 = inactive; ? = inconclusive; - = no result given. In the library only some 9.4% were active in any assay of this set; here they are far more common. Unless noted, calls come from the whole dose curve; as a rule, active = well fitted curve in the direction sought with a large enough effect; inconclusive = small, poorly fitted or top-dose-only effect, or another doubt; inactive = no such curve, though single readings can be large; an effect the other way counts as inactive or inconclusive.

SMILES	SARS PLP yeast	Pf growth 48h	Pf growth 96h	AMA1 RON2 block
O=C(Nc1ccc(F)cc1)c1sc2cc(C(F)(F)F)cnc2c1-c1cccs1	0	-	?	0
CC(C)N(C(=O)CSc1nc2ccccc2n1Cc1ccc(F)cc1)C(C)C	0	4.7µM	0	0
Cc1cccc(N2CCN(C(=O)COc3ccc4c(C)cc(=O)oc4c3C)CC2)c1C	0	12µM	?	0
CC(Oc1ccc(Cl)cc1Cl)c1nc(-c2ccc(NC(=O)c3cccnc3)cc2)no1 (stereo not given)	0	3.3µM	0	0
CC[n+]1c(/C=C/N(C)c2ccccc2)sc2ccc(Cl)cc21	0	0.1µM	0.13µM	0
COc1ccc(/C=C/C(=O)c2ccc(OC)cc2OC)c(OC)c1	0	?	3.7µM	0
C/C=C(\C)C(=O)OC1c2c(ccc3ccc(=O)oc23)OC(C)(C)C1OC(C)=O (stereo not given)	0	8.3µM	?	0
CCCCCCCNC(=O)C1(CC2CC(c3ccc(Cl)cc3)=NO2)CCN(C(=O)CCCCCBr)CC1 (stereo not given)	0	0	11.7µM	0
CC1CCCCC1NC(=O)COC(=O)c1ccccn1 (stereo not given)	0	0	0	0
O=C(OCc1nc2ccccc2c(=O)[nH]1)c1cccs1	0	-	0	0
CCC(Sc1nc(C)cc(C)n1)C(=O)NC1=NN=C(c2ccc(C)cc2)CS1 (stereo not given)	0	?	10.4µM	0
Cn1c(SCC(=O)c2ccccc2)nnc1-c1ccco1	0	0	15µM	0
COCCCn1c(-c2cccc(Cl)c2)nc2c1c(=O)[nH]c(=O)n2Cc1ccccc1	0	12µM	10µM	0
CCOc1cc(/C=N/NC(=O)c2cc(C)[nH]n2)ccc1OC(=O)c1ccc([N+](=O)[O-])cc1	0	0	0	-
COc1cc(CNC(C)C)ccc1OCC(=O)Nc1cccc2ccccc12	0	0	?	0
O=C(N=Nc1c(O)[nH]c2ccccc12)c1cccc(S(=O)(=O)N2CCCCC2)c1	0	9.28µM	3.29µM	0
CCOC(=O)Cn1c(=NC(=O)C(C)C)sc2c(C)cc(C)cc21	0	1.9µM	?	0
COc1cccc(-c2ncc3ccccc3c2COC(=O)c2ccc(C(F)(F)F)cc2)c1	0	?	2.9µM	0
CC1Cc2ccccc2N1C(=O)CSc1nnc2sc3ccccc3n12 (stereo not given)	0	-	0	0
CCOC(=O)C1CCN(C(=O)c2cc3cc(Cl)ccc3[nH]2)CC1	0	?	?	0
COc1cccc(Nc2nc3cc(OC)ccc3cc2C#N)c1	0	0	5.2µM	0
CC(=O)Nc1ccc(N/C(N)=N/c2nc(C)cc(C)n2)cc1	0	?	?	0
COc1ccc2cc(CN(CCc3ccccc3)Cc3nnnn3Cc3ccco3)c(=O)[nH]c2c1	0	6.6µM	0	0
CCN1C(=O)N(c2cccc3ccccc23)C(C)=CC1(C)C	0	0	?	0
CCN1CCN(CCCNC(=O)CN2C(=O)c3cccnc3Oc3ccc(Cl)cc32)CC1	0	0	?	0
SMILES	SARS PLP yeast	Pf growth 48h	Pf growth 96h	AMA1 RON2 block
O=C(NCCCn1ccnc1)c1ccc(N2CCCCCC2)c([N+](=O)[O-])c1	0	?	?	0
CCOc1ccccc1OCC(=O)Nc1cc(S(=O)(=O)N2CCCCC2)ccc1N1CCN(CC)CC1	0	10.4µM	3.29µM	0
CCc1noc(C)c1C(=O)Nc1nc(-c2ccc(OC)c(OC)c2)cs1	-	?	10µM	0
CCCCn1c(SCC(=O)NCc2ccco2)nnc1-c1ccoc1C	0	0	0	0
O=C1CCN(Cc2nnnn2CC2CCCO2)c2ccccc2N1 (stereo not given)	0	0	15µM	0
O=C(CCCCCn1c(SCC(=O)c2ccccc2)nc2ccccc2c1=O)NCc1ccco1	0	?	0	0
CC(Oc1ccc(Cl)cc1Cl)C(=O)N/N=C1\CCCc2ccccc21 (stereo not given)	0	0	-	0
Cc1cc(NC(=O)CCl)on1	0	10µM	?	0
Cc1c(O)c(CN2CCCCC2)cc2c1oc(=O)c1ccccc12	0	0.329µM	0.465µM	0
COc1ccc(N2CCN(C(=O)C3CC(O)CN3S(=O)(=O)c3ccc([N+](=O)[O-])cc3)CC2)cc1 (stereo not given)	0	0	0	0
C=C(C)C(=O)N1CC2(CC(c3cccc(NC(=O)COc4ccc(Cl)cc4)c3)=NO2)C[C@@H]1C(N)=O (stereo not given in full)	0	?	?	0
Cc1ccc(NC(=O)c2cc(S(=O)(=O)N3CCCCC3)ccc2N2CCOCC2)cc1S(=O)(=O)N(C)C	-	-	-	0
Cc1cccc(N(C(=O)CNC(=O)c2ccco2)C(C(=O)NC2CCCC2)c2cccnc2)c1 (stereo not given)	0	0	4.15µM	0
CCN(c1ccccc1)S(=O)(=O)c1ccc(C(=O)NCCCN2CCOCC2)cc1	0	?	0	0
O=C(CSCc1ccc(Cl)cc1)Nc1cc([N+](=O)[O-])ccc1O	0	?	0	0
COc1ccc(-n2c(/C=C/c3ccc4c(c3)OCO4)nc3ccccc3c2=O)cc1	0	?	9.28µM	0
COc1ccc(OC)c(NC(=O)c2cc(-c3cc(C)c(C)cc3O)n[nH]2)c1	0	2.6µM	1.9µM	0
Cc1ccc(CN2CCN(Cc3cccc(-n4cccn4)c3)CC2CCO)cc1 (stereo not given)	0	0	0	0

High-throughput results as filed in PubChem.
